Among the data in PubChem BioAssay (NCI) are growth values, retold here.

This is part of a sample that, as a whole, favours compounds with a hit. Of some 83,000 tested, about 20% had one in any assay.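 Single-concentration screen, 48 h exposure, 96-well plates. Endpoint: percent growth. Below 10 = active.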 Unmarked numbers belong to inactive results. Active and inactive are the calls of the source.

Test systems include NCI-H23 lung; NCI-H226 lung; NCI-H322M lung; HOP-62 NSCLC; NCI-H460 lung; HOP-92 NSCLC; NCI-H522 lung; A549/ATCC NSCLC; 786-0 renal; COLO 205 colon.
What all share (experiment): NCI-60 one-dose screen, 48 h (100 = growth as untreated, 0 = no growth, -100 = all killed)
What all share (conditions): 10 µM unless noted

Consider `Cc1ccc2c(C(C[N+](=O)[O-])c3ccco3)c(-c3ccccc3)[nH]c2c1` (stereo not given), for which the growth is 51.3% in the experiment with NCI-H23 lung; 46.5% with NCI-H226 lung; 53.3% in the experiment on NCI-H322M lung; 24% in the experiment with HOP-62 NSCLC; 13.9% in the experiment with NCI-H460 lung; 39.9% in the experiment with HOP-92 NSCLC. Besides, the growth with NCI-H522 lung is -11.7% (active); in the experiment on A549/ATCC NSCLC, 33.3%; with 786-0 renal, 31.2%; in the experiment with COLO 205 colon it was 21.8%.
Turning to `COc1ccc(/C=C\c2cc(OC)c(OC)c(OC)c2)cc1OC(=O)c1cccc(Cn2cc(CCOC(=O)[C@H](N)Cc3cn(C)c4ccccc34)nn2)c1`, the growth in the experiment with NCI-H23 lung was 29.6%; with NCI-H226 lung, 19.8%; in the experiment with NCI-H322M lung it was 50.1%; with HOP-62 NSCLC it was 44.3%; in the experiment with NCI-H460 lung, 1.11% (active); in the experiment with HOP-92 NSCLC, 61.6%. The growth with NCI-H522 lung was 18.9%; in the experiment with A549/ATCC NSCLC, 19.7%; with 786-0 renal, 15.7%; in the experiment with COLO 205 colon it was -54.5% (active).
Regarding `C#CCOc1ccc2ncnc(N3CCC(NC(=O)CCl)CC3)c2c1`, the growth is 71.6% [8.25 µM] in the experiment on NCI-H23 lung; 2.28% [8.25 µM] (active) with NCI-H226 lung; 88.1% [8.25 µM] in the experiment on NCI-H322M lung; 68.2% [8.25 µM] in the experiment on HOP-62 NSCLC; 81.5% [8.25 µM] with NCI-H460 lung; 56.8% [8.25 µM] in the experiment with HOP-92 NSCLC. Further, the growth with NCI-H522 lung is 55.6% [8.25 µM]; with A549/ATCC NSCLC, 75.7% [8.25 µM]; with 786-0 renal it was 45.8% [8.25 µM]; in the experiment with COLO 205 colon, 82.5% [8.25 µM].
Turning to `CC1=CC(C)(C)Nc2ccc(Cc3ccc4c(c3)C(C)=CC(C)(C)N4)cc21`, the growth in the experiment on NCI-H23 lung is 97.1%; with NCI-H226 lung, 88.4%; with NCI-H322M lung it was 113%; with HOP-62 NSCLC, 94.1%; in the experiment with NCI-H460 lung, 104%; in the experiment on HOP-92 NSCLC, 99.7%. The growth in the experiment on NCI-H522 lung was 68%; with A549/ATCC NSCLC, 78.5%; with 786-0 renal, 97.1%; with COLO 205 colon it was 125%.
With `CN1CCN(c2ccc(Nc3c4ccccc4nc4ccccc34)cc2)CC1`, the growth is 105% in the experiment with NCI-H23 lung; 107% in the experiment on NCI-H226 lung; 120% with NCI-H322M lung; 110% with HOP-62 NSCLC; 104% in the experiment with NCI-H460 lung; 178% in the experiment with HOP-92 NSCLC. Also, the growth with NCI-H522 lung was 99.7%; in the experiment with A549/ATCC NSCLC it was 98.2%; with 786-0 renal it was 102%; in the experiment with COLO 205 colon, 114%.
Take `CCOC(=O)c1sc(Nc2ccc(Cl)cc2)nc1C`: the growth in the experiment with NCI-H23 lung was 19.3%; in the experiment with NCI-H226 lung it was 21.9%; in the experiment on NCI-H322M lung it was 53.4%; with HOP-62 NSCLC it was 28.3%; in the experiment with NCI-H460 lung, 19.3%; with HOP-92 NSCLC it was -20.9% (active). The growth in the experiment with NCI-H522 lung was -14.4% (active); in the experiment with A549/ATCC NSCLC, 15.2%; in the experiment on 786-0 renal, 25%; in the experiment with COLO 205 colon it was 11%.
Regarding `CCNC(=O)Oc1ccc(/C(=C(\C)c2ccc(Cl)cc2)c2ccc(OCCN3CCCCC3)cc2)cc1`, the growth with NCI-H23 lung was 65.1%; in the experiment with NCI-H226 lung, 78.2%; in the experiment on NCI-H322M lung, 75.2%; in the experiment with HOP-62 NSCLC it was 58.7%; in the experiment on NCI-H460 lung, 22.3%; with HOP-92 NSCLC, 68.8%. Moreover, the growth in the experiment on NCI-H522 lung was 80%; in the experiment with A549/ATCC NSCLC, 46.1%; with 786-0 renal it was 41.9%; in the experiment on COLO 205 colon it was -60.9% (active).
As to `CCCOc1cc2ccccc2cc1C(=O)Nc1nc(N)c2c(ccc3nccc32)[nH]1`, the growth is -55.1% (active) in the experiment with NCI-H23 lung; -56.6% (active) with NCI-H226 lung; -35.1% (active) in the experiment on NCI-H322M lung; -68.8% (active) with HOP-62 NSCLC; -75.8% (active) with NCI-H460 lung; -71.2% (active) in the experiment with HOP-92 NSCLC. The growth was -59.6% (active) in the experiment with NCI-H522 lung, -70.3% (active) in the experiment with A549/ATCC NSCLC, -71.9% (active) with 786-0 renal and -78.3% (active) in the experiment on COLO 205 colon.
Consider `CCc1c(Nc2ccccc2C)nc(N)[nH]c1=O`, for which the growth with NCI-H23 lung was 117%; in the experiment on NCI-H226 lung, 103%; in the experiment with NCI-H322M lung, 103%; in the experiment with HOP-62 NSCLC, 100%; in the experiment with NCI-H460 lung, 108%; in the experiment on HOP-92 NSCLC, 93.7%. In addition, the growth is 99% in the experiment with NCI-H522 lung, 114% in the experiment on A549/ATCC NSCLC, 109% with 786-0 renal and 109% in the experiment with COLO 205 colon.
On to `COC(=O)[C@@H]1CCCN1C(=O)[C@@H]1CCCN1C(=O)[C@H](Cc1ccccc1)NC(=S)Nc1cc(C(F)(F)F)cc(C(F)(F)F)c1`, for which the growth is 89.2% with NCI-H23 lung; 80.2% with NCI-H226 lung; 89.7% in the experiment on NCI-H322M lung; 89.8% in the experiment on HOP-62 NSCLC; 84.8% in the experiment with NCI-H460 lung; 58.9% in the experiment with HOP-92 NSCLC. Moreover, the growth is -11.4% (active) in the experiment with NCI-H522 lung, 15.6% in the experiment on A549/ATCC NSCLC, 82.4% with 786-0 renal and 82.7% in the experiment on COLO 205 colon.
As for `O=C(COc1ccc(/C=C2\COc3ccccc3C2=O)cc1)Nc1nccs1`, the growth is 79% with NCI-H23 lung; 99% with NCI-H226 lung; 104% in the experiment with NCI-H322M lung; 94.6% in the experiment on HOP-62 NSCLC; 102% with NCI-H460 lung; 64.9% in the experiment with HOP-92 NSCLC. Besides, the growth with NCI-H522 lung was 56.5%; in the experiment on A549/ATCC NSCLC it was 98.3%; with 786-0 renal it was 89.3%; in the experiment with COLO 205 colon it was 127%.
In the case of `CCCCN1CCCn2c1nc1c2c(=O)n(CCC)c(=O)n1CCC`, the growth was 104% with NCI-H23 lung; 113% with NCI-H226 lung; 97.7% with NCI-H322M lung; 102% with HOP-62 NSCLC; 99.6% in the experiment with NCI-H460 lung; 81.7% in the experiment with HOP-92 NSCLC. Also, the growth in the experiment with NCI-H522 lung is 76.6%; with A549/ATCC NSCLC it was 82.2%; with 786-0 renal it was 95.8%; in the experiment on COLO 205 colon, 114%.
`O=c1c2c3c(sc2nc(N/N=C/c2cn(-c4ccccc4)nc2-c2ccc(Cl)cc2)n1Cc1ccccc1)CCCC3`: the growth is 106% in the experiment with NCI-H23 lung; 102% in the experiment on NCI-H226 lung; 111% in the experiment on NCI-H322M lung; 98.5% in the experiment on HOP-62 NSCLC; 97.7% in the experiment on NCI-H460 lung; 74.2% with HOP-92 NSCLC. In addition, the growth in the experiment with NCI-H522 lung was 84.7%; in the experiment with A549/ATCC NSCLC, 83.6%; in the experiment on 786-0 renal, 95.2%; in the experiment on COLO 205 colon, 109%.
